The record followed here is PubChem BioAssay (NCATS).

Each structure is given as a SMILES string. Inconclusive results are not listed. Activity calls are given as the source filed them. Unless noted, calls follow the shape of the dose curve; as a rule, active = well fitted curve in the direction sought with a large enough effect; inconclusive = small, poorly fitted or top-dose-only effect, or another doubt; inactive = no such curve, though single readings can be large; an effect the other way counts as inactive or inconclusive.

A short description of assay [1]: qHTS assay for measurement of the activity of small molecule inhibitors on Zika virus induced Caspase-3 activity in human iPSC derived neural progenitor cells (hNPCs) (AID 1224857). Also: nearly all actives have a fitted effect of over 65% in size. In outline:
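After overnight (16–20 h) culture at 350 cells/well, hNPCs get compound, then ZIKV 2 FFU/cell one hour later. Six hours on, Caspase-Glo 3/7 is added and luminescence measured.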

The nature of assay [2]: qHTS assay for measurement of the activity of small molecule inhibitors on Zika virus induced Caspase-3 activity in human astrocytoma cells (AID 1224859). Put shortly: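 Inhibition of Zika-induced caspase-3/7 activity: SNB-19 cells, 1 h compound pretreatment, ZIKV 2 FFU/cell for 6 h at 37 C, Caspase-Glo luminescence read-out.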
Background: In qHTS, concentration-response curves come from the screen itself.

Assay [3] in a line: Natriuretic polypeptide receptor (hNpr1) antagonism - Pilot counterscreen GloSensor control cell line (AID 1347045; calls by dose curve; also: series mostly up to about 38 µM). Put shortly:
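The SNP-driven cGMP luminescence signal (50 uM, 20 min, room temperature) was measured in GloSensor HEK293 control cells. Compounds were tested as a LOPAC titration series and preincubated for 30-50 min.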
(In general: The purpose of a counterscreen is to sort out artefacts and off-target activity.)

Assay [4] addresses Atrial natriuretic peptide receptor 1 (Homo sapiens) (UniProt P16066). Put plainly: Natriuretic polypeptide receptor (hNpr1) antagonism - Pilot screen (AID 1347049; calls by dose curve;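 also: agonist-evoked cGMP luminescence read 20 min after hNppA addition; series mostly up to about 58 µM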). Put shortly: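 cGMP-sensor HEK293/hNpr1 cells, 1500/well, plated overnight at 37C. 2% GloSensor reagent, 2 h RT. Compound (23 nL pin transfer) 30 min RT, baseline luminescence pre-read. 0.1 nM hNppA, 20 min RT, post-read.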

Assay [5] concerns the target Atrial natriuretic peptide receptor 2 (Homo sapiens) (UniProt P20594). Kind of assay: Natriuretic polypeptide receptor (hNpr2) antagonism - Pilot subtype selectivity assay (AID 1347050; calls by dose curve). Put shortly:
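Luminescence from a genetically encoded cGMP luciferase biosensor in hNpr2-expressing HEK293 cells is read before and 20 min after adding 1 nM hNppC. Test compounds, in interplate 1:5 titrations, are added 30-50 min ahead of the agonist.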

Assay [6] is described as follows: NS1 protein of Zika virus - qHTS assay to identify small molecule inhibitors in human HEK 293 cells (AID 1347053). Also: series mostly up to about 46 µM; nearly all actives have a fitted effect of over 55% in size. In outline:
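In this cell-based screen, HEK 293 cultures received compound for one hour before Zika MR766 at MOI = 0.5. NS1 was quantified 24 hours later by TR-FRET, normalized to virus-free wells and infected wells.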

For assay [7], the target named is T1, Tyrosine-protein phosphatase non-receptor type substrate 1 (Homo sapiens) + Leukocyte surface antigen CD47 (Homo sapiens) (UniProt P78324+Q08722). Put plainly: CD47-SIRPalpha protein protein interaction - HTRF assay qHTS validation (AID 1347058; active = well fitted curve in the direction sought with a large enough effect in the signal ratio, not every such curve was filed as active; the % refers to the signal ratio; also: series mostly up to about 38 µM). In outline:
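Soluble extracellular domains (6His-CD47, Avi-tag-biotinylated SIRPalpha) in PBS pH 7.4 with 0.05% IGEPAL CA-630. Compounds were preincubated 30 min at RT with CD47 and anti-His-Eu, then SIRPalpha and SAV-XL665 were added. TR-FRET 665/615 ratio.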
In general terms: Time-resolved FRET reads energy transfer from a long-lived donor to a nearby acceptor.

Assay [8] addresses T1, Tyrosine-protein phosphatase non-receptor type substrate 1 (Homo sapiens) + Leukocyte surface antigen CD47 (Homo sapiens). Kind of assay: CD47-SIRPalpha protein protein interaction - Alpha assay qHTS validation (AID 1347059).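 Also: bead proximity luminescence from CD47 binding SIRPalpha after compound preincubation with SIRPalpha.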 Put shortly: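 SIRPalpha-biotin 25 nM + cpd, 30 min RT, dark; add CD47-His 12.5 nM, 30 min; add Ni-NTA/SAV beads 10 ug/mL, 30 min; AlphaScreen. Buffer PBS pH 7.4 + 0.05% IGEPAL CA-630. Non-biotinylated SIRPalpha as control inhibitor.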

Assay [9] deals with Parathyroid hormone/parathyroid hormone-related peptide receptor (Homo sapiens) (UniProt Q03431). Kind of assay: qHTS for PTHR1 Agonists: Optimization Screen against the NCGC LOPAC library (AID 1347079).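 Also: GloSensor cAMP luminescence in HEK-293 GP2 cells expressing human PTHR1 with IBMX.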 Put shortly:
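Signal increase flags agonism. GP2 cells, derived from HEK-293, express human PTHR1 and a GloSensor cAMP construct.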

In assay [10] the target is N-terminal Xaa-Pro-Lys N-methyltransferase 1 (Homo sapiens) (UniProt Q9BV86). Kind of assay: qHTS Assay for Inhibitors of N-terminal methyltransferase 1 (NTMT1): LOPAC validation of the NTMT1 SAHH-coupled ThioGlo3 Assay (AID 1347143).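 Also: SAH from peptide methylation measured as thiol fluorescence via SAHH coupling and ThioGlo3; nearly all actives have a fitted effect of over 70% in size.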 Also: potency is read from the fitted curve at half-maximal effect. In outline: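 Steps: dispense 125nM NTMT1; pin-transfer test compounds at several concentrations, with 1uM RCC1-6 peptide as control; incubate 1 min; start with reagent holding 100uM SAM, 10uM SAHH, 15uM ThioGlo3; read at 0 and 30 min.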

The subject of assay [11] is Zika virus NS2B-NS3 protease (unlinked). Kind of assay: Optimization of GU AMC qHTS for Zika virus inhibitors: Unlinked NS2B-NS3 protease assay (AID 1347151). Also: nearly all actives have a fitted effect of over 80% in size. Also: potency is read from the fitted curve at half-maximal effect. In outline: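 Noncovalent complex of NS2B hydrophilic domain and NS3 protease domain, 25 nM final, in 10 mM Tris-HCl pH 8.0, 0.01% Tween 20. AMC fluorescence change over 15 min at room temperature was fitted to a 4-parameter Hill equation.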

For assay [12], the target named is T1, Tyrosine-protein phosphatase non-receptor type substrate 1 (Homo sapiens) + Leukocyte surface antigen CD47 (Homo sapiens). Put plainly: CD47-SIRPalpha protein protein interaction - LANCE assay qHTS validation (AID 1347057; active = well fitted curve in the direction sought with a large enough effect in the signal ratio, with a control signal flat, not every such curve was filed as active; the % refers to the signal ratio; also: series mostly up to about 38 µM). In outline:
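Inhibition of soluble CD47/SIRPalpha ectodomain association by titrated compounds, measured as 665/615 nm time-resolved FRET ratio after sequential 30 min room-temperature incubations.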

For assay [13], the target named is Furin (Homo sapiens) (UniProt P09958). Kind of assay: Furin counterscreen qHTS for Zika virus inhibitors (AID 1347149). Also: potency is read from the fitted curve at half-maximal effect; nearly all actives have a fitted effect of over 70% in size. Put shortly: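 Counterscreen measures cleavage of 2 microM BOC-RVRR-AMC, below its ~15 microM Km, by 5 nM full-length human furin at pH 7.0 after a 15-min compound preincubation. Inhibition derives from the 15-min fluorescence increase at 37C.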

Assay [14] has as its system Zika virus NS2B-NS3 protease (linked construct). Kind of assay: Confirmatory screen NINDS AMC qHTS for Zika virus inhibitors (AID 1347152). Also: potency is read from the fitted curve at half-maximal effect; nearly all actives have a fitted effect of over 70% in size. In outline:
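Purified NS2B-NS3 protease with NS2B hydrophilic domain linked to NS3 protease domain by flexible linker, 1 nM final in 10 mM Tris-HCl pH 8.0, 0.01% Tween 20. Compounds preincubated 15 min, room temperature; Bz-Nle-KRR-AMC 10 microM (Km 18.3 µM); 15-min fluorescence change, 4-parameter Hill fit.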

Sequence of Atrial natriuretic peptide receptor 2 (Homo sapiens) (P20594 whole entry, looked up): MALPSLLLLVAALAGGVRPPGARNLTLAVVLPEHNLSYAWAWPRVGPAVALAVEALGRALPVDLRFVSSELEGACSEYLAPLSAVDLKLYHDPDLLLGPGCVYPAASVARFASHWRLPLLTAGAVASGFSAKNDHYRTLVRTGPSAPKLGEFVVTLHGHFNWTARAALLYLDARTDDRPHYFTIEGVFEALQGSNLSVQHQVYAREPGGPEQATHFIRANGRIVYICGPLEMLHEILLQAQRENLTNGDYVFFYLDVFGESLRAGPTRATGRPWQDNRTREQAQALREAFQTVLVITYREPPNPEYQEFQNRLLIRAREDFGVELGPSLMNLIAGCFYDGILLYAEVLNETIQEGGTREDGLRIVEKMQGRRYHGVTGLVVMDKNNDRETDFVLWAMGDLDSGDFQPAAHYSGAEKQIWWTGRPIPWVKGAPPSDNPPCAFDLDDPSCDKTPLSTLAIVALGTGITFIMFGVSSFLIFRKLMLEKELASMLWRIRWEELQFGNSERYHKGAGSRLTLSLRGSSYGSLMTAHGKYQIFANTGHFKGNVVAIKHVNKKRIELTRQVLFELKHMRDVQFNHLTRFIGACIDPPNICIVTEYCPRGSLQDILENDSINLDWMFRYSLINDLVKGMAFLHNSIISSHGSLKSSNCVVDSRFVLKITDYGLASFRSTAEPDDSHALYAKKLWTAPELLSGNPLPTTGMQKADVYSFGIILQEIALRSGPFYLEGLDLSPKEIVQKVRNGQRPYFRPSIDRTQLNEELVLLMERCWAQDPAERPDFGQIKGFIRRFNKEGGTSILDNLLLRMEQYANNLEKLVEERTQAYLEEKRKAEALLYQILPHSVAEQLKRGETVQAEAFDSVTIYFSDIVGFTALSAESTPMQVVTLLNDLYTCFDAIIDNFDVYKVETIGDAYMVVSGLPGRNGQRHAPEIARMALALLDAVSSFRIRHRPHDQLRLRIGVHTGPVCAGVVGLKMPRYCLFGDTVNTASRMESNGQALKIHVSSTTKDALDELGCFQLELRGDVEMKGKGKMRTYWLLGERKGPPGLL
Sequence of N-terminal Xaa-Pro-Lys N-methyltransferase 1 (Homo sapiens) (Q9BV86 whole entry, looked up): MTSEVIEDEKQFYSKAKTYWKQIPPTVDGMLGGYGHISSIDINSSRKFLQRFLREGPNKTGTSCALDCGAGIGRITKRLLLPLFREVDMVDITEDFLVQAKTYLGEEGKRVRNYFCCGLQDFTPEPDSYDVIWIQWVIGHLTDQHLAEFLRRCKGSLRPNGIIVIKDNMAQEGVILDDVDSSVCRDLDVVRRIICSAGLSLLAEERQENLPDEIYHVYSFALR
Sequence of Atrial natriuretic peptide receptor 1 (Homo sapiens) (P16066 whole entry, looked up): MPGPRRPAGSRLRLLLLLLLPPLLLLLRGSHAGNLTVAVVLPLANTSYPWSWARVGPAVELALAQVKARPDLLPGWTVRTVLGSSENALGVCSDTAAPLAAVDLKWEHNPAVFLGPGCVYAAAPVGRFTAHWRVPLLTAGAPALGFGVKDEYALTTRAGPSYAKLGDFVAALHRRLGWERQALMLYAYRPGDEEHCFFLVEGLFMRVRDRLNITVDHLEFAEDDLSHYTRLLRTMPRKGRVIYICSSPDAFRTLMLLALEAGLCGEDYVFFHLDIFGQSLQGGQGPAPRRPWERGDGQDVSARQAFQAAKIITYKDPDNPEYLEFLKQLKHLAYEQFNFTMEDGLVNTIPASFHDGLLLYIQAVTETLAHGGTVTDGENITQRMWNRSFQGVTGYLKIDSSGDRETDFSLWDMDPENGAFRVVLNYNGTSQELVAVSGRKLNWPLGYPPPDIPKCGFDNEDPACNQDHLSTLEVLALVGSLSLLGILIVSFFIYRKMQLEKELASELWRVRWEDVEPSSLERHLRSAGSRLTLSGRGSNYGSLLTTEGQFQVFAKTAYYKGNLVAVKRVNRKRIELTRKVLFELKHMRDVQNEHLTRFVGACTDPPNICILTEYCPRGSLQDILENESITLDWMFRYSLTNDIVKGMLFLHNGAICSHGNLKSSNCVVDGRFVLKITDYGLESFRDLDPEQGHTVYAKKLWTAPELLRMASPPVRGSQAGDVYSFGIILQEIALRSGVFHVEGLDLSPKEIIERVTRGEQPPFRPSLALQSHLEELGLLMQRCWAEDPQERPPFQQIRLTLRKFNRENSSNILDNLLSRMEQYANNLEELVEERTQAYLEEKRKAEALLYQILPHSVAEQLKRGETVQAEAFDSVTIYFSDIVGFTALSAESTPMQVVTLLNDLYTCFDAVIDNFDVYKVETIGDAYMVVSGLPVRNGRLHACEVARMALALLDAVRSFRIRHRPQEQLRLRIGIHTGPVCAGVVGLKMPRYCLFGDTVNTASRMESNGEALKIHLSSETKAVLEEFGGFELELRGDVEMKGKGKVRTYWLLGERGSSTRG
T1 sequence (P78324 whole entry, looked up, the tested form may be a part): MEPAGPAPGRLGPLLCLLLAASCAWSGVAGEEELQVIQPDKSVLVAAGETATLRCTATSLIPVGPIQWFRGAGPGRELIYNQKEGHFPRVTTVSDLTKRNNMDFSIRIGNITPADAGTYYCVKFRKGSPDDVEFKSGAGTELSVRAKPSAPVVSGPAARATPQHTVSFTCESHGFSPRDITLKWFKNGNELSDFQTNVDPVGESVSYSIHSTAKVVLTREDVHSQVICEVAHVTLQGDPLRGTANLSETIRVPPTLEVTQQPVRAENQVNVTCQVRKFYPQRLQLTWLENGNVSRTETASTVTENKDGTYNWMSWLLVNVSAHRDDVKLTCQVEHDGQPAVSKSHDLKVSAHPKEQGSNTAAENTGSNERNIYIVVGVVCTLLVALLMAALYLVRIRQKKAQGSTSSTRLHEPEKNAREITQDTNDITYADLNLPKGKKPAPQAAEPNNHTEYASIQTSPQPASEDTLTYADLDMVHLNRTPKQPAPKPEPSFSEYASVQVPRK
T1 sequence (Q08722 whole entry, looked up, the tested form may be a part): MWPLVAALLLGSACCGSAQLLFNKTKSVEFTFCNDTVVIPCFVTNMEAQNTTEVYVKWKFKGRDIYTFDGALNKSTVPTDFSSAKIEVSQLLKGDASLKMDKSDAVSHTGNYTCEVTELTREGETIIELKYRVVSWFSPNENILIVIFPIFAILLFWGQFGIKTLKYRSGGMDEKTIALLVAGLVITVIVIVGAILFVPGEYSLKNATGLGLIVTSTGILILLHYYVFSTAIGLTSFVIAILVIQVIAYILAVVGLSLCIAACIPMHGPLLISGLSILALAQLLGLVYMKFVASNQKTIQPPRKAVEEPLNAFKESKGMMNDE
Sequence of Parathyroid hormone/parathyroid hormone-related peptide receptor (Homo sapiens) (Q03431 whole entry, looked up): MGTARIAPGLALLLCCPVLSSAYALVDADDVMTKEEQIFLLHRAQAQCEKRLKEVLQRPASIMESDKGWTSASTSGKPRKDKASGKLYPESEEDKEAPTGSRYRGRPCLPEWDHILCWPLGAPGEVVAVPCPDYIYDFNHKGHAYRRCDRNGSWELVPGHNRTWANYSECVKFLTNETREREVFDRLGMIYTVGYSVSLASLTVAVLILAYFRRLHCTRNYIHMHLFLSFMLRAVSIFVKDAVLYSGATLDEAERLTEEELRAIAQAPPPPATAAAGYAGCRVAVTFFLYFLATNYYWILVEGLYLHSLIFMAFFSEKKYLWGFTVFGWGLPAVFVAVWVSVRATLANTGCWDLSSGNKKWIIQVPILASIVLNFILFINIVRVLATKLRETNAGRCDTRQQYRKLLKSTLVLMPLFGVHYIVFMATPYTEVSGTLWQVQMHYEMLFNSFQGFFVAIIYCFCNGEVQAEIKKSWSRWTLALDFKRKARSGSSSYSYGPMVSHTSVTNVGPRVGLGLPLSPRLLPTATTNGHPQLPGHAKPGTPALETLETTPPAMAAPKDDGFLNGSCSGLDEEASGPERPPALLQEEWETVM
Sequence of Furin (Homo sapiens) (P09958 whole entry, looked up): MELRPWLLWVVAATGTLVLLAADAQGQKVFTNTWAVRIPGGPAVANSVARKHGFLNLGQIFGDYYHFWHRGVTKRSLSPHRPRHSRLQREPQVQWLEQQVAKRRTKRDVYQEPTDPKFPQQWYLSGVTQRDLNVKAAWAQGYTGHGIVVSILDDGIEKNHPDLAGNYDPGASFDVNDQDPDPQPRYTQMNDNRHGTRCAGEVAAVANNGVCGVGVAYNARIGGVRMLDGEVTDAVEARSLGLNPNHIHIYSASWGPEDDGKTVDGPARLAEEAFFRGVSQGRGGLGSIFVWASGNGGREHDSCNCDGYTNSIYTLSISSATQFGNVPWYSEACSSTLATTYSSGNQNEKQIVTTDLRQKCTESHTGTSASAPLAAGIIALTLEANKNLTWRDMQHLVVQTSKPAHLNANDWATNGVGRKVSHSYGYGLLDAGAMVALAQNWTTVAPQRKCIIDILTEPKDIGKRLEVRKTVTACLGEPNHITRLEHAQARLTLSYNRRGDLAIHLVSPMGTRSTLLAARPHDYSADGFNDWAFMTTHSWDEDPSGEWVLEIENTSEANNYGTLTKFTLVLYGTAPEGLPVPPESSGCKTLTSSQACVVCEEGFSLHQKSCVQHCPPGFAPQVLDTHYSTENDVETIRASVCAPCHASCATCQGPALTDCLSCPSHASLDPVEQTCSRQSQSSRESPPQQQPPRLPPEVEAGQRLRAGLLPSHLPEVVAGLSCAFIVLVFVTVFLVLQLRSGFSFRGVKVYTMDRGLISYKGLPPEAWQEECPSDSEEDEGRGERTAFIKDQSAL

Turning to `O=C(O)CCC/C=C\C[C@@H]1[C@@H](/C=C/[C@H](O)C2Cc3ccccc3C2)[C@@H](F)C[C@@H]1O`, the Potency result in assay [1], in [2], in assay [3], in assay [4], in assay [5] and in assay [6] was “inactive” throughout. The Potency entry in assay [8], in assay [9], in assay [10] and in [11] was “inactive” in each case. Further, the result in [7] was inactive.
As for `CC#CCOC(=O)c1c(C)nc2sc3c(c2c1N)CCC(O)C3` (stereo unspecified), the Potency entry in [1], in assay [2], in assay [3], in [4], in assay [5] and in assay [6] was “inactive” throughout. Also, the Potency result in assay [8] and in [9] was “inactive” each time. For the same compound, in assay [10], the Potency is 56.2 µM (active).
As for `CCN1C(=O)C=CC1=O`, the Potency entry in [1], in assay [2], in assay [3], in assay [4], in [5] and in assay [6] was “inactive” each time. The Potency entry in assay [8], in assay [9] and in [11] was “inactive” in each case. In [7], the result was inactive.
Consider `CCn1c(=O)[nH]c2cc(Cl)c(Cl)cc21`, for which the Potency result in [1], in assay [2], in assay [3], in assay [5], in assay [6] and in [12] was “inactive” throughout. Besides, the Potency result in assay [8], in assay [9], in assay [10] and in assay [11] was “inactive” throughout. The result in assay [7] was inactive.
Consider `Cn1c(=O)c2[nH]c(-c3ccc(S(=O)(=O)O)cc3)nc2n(C)c1=O`, for which the Potency entry in [1], in assay [2], in [3], in assay [4], in [5] and in assay [6] was “inactive” in each case. Also, the Potency result in [8], in assay [9] and in [11] was “inactive” each time. Also, the Potency in [10] was 12.6 µM (active); in assay [13], 12.1 µM (active); in [14], 6.81 µM (active).
As to `COC(=O)[C@H](NC(=O)c1cc(-c2ccccc2)nc2ccccc12)c1ccccc1`, the Potency result in assay [1], in assay [2], in assay [3], in assay [4], in assay [5] and in assay [6] was “inactive” throughout. Also, the Potency result in assay [8] and in [9] was “inactive” throughout. Further, in assay [7], the result was inactive. The Potency in [10] is 56.2 µM (active); in assay [11], 23.8 µM (active).
On to `CCCC(=O)NCCc1c2n(c3ccc(OC)cc13)CCCc1ccccc1-2`, for which the Potency entry in [1], in assay [2], in [3], in assay [5], in [6] and in [12] was “inactive” in each case. Further, the Potency entry in [8] and in assay [9] was “inactive” each time. Besides, the outcome in [7] was inactive. Besides, the Potency in [11] was 26.7 µM (active).
Regarding `N=C(N)c1ccccc1`, the Potency entry in assay [1], in assay [2], in [3], in assay [5], in assay [6] and in assay [12] was “inactive” throughout. The Potency entry in assay [8], in [9], in assay [10] and in assay [11] was “inactive” each time. In [7], the result was inactive.
With `CC(N)=O`, the Potency entry in assay [1], in assay [2], in assay [3], in assay [5], in assay [6] and in assay [12] was “inactive” in each case. Besides, the Potency result in [8], in [9], in [10] and in assay [11] was “inactive” each time. For the same compound, in assay [7], the outcome was inactive.
For the compound `O=c1ccn([C@@H]2O[C@H](COP(=O)(O)OP(=O)(O)O)[C@@H](O)[C@H]2O)c(=O)[nH]1`, the Potency entry in assay [1], in [2], in assay [3], in assay [5], in assay [6] and in assay [12] was “inactive” each time. Moreover, the Potency result in assay [8], in [9], in assay [10] and in assay [11] was “inactive” each time.
